Cruzain noTriton – cruzain (T. cruzi) inhibition without detergent; purified cruzain, Z-FR-AMC fluorescence, no detergent; AID 1476; Potency, µM, most hits filed as inhibitors; P25779; actives 2.3% (n = 200,000); also: nearly all actives have a fitted effect of over 40% in size
Target sequence (P25779 123-467 limits assumed): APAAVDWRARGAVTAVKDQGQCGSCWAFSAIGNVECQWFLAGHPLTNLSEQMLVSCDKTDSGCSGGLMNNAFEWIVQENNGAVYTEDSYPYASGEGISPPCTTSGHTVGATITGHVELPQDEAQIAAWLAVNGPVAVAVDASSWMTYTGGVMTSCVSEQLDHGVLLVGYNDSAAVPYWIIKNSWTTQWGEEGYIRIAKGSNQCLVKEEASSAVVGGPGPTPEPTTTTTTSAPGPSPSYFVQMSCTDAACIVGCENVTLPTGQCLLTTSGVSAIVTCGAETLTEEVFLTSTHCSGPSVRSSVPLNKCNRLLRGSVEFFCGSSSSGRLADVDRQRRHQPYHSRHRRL
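Detergent-free condition (0.00005% Triton X-100) in acetate buffer pH 5.5 with DTT. 1.5 nM enzyme and compound were pre-mixed 15 min, then 2 uM Z-FR-AMC substrate added; reaction progress from fluorescence change between first and third reads (60 s).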
Cruzain Triton – cruzain (T. cruzi) inhibition with detergent. Potency, µM, actives largely listed as inhibitors. actives 0.43% (n = 200,000). purified cruzain, Z-FR-AMC fluorescence, 0.01% Triton; also: nearly all actives have a fitted effect of over 40% in size
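Enzyme 1.5 nM, Z-FR-AMC 2 uM, NaOAc 100 mM pH 5.5, DTT 5 mM, Triton X-100 0.01%; 15 min RT compound preincubation; kinetic ex360/em450, 60 s delta.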
FBPA Giardia inh – blocks Giardia fructose-bisphosphate aldolase activity; purified Giardia FBPA; Potency, µM (highest dose often 59.6 µM), most hits filed as inhibitors; AID 2451; actives 0.71% (n = 290,000); also: nearly all actives have a fitted effect of over 55% in size
Target sequence (A8B2U2 whole entry, looked up): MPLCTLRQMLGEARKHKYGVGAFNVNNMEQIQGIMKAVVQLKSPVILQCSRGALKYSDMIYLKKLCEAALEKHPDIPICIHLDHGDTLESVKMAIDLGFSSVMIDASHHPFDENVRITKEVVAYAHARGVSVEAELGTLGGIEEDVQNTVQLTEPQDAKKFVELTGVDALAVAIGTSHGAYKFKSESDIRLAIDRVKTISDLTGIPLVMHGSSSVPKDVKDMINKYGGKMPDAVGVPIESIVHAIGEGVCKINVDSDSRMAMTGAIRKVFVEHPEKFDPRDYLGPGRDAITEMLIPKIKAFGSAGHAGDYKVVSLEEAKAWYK
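Giardia FBPA (40 nM reagent) was preincubated 10 min at RT with compound (up to 57.5 uM final), then substrate plus GAPDH/TPI/NAD/arsenate coupling system with diaphorase/resazurin was added; resorufin fluorescence (525/598 nm) was read after 20 min.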
Hits are given with their value; . = inactive; ? = inconclusive; / = no result given; ! = not confirmed by another sample; [ ] = dose if it differs, or a comment. The entries come from a sample that favours hits as a whole. Calls follow the shape of the dose curve; as a rule, active = well fitted curve in the direction sought with a large enough effect; inconclusive = small, poorly fitted or top-dose-only effect, or another doubt; inactive = no such curve, though single readings can be large; an effect the other way counts as inactive or inconclusive.

SMILES | Cruzain noTriton | Cruzain Triton | FBPA Giardia inh
O=c1c(C(c2ccccc2)c2c(O)sc3ccccc3c2=O)c(O)sc2ccccc12 | ? | 25.1µM | .
COc1ccc(/C=N/c2c(-c3ccc(OC)cc3)nc3n2CCS3)cc1 | ? | . | .
COc1ccc(C(NC(=O)c2ccc(-c3ccccc3)cc2)c2ccccc2)cc1 (stereo not given) | 7.9µM | . | /
O=C(c1cccs1)[C@@H]1[C@@H]2C(=O)N(Cc3ccc4c(c3)OCO4)C(=O)[C@@H]2C2c3ccccc3C=CN21 (stereo not given in full) | 25.1µM | . | ?
O=C(NC1CCCCC1)N1CCC(c2nc3ccccc3[nH]2)CC1 | . | . | .
Cc1ccc(Cl)cc1NC(=O)C(=O)NCC(c1cccnc1)N1CCc2ccccc21 (stereo not given) | . | . | /
Cc1ccccc1Nc1nnc(SCC(=O)NC(=O)Nc2ccc3c(c2)OCCO3)s1 | ? | . | .
O=C(NC1CCCCC1)N1CCCC(c2nc3ccccc3[nH]2)C1 (stereo not given) | 5µM | ? | .
O=c1[nH]c2cc3c(cc2cc1CN(Cc1ccccc1)Cc1nnnn1Cc1ccco1)OCCO3 | . | . | ?
CC(=O)c1ccc(C2CC34CNS(=O)(=O)C3CC2O4)cc1 (stereo not given) | / | / | .
N#C/C(=C\c1ccc(OC(=O)c2ccc(Cl)s2)cc1)c1nc2ccccc2[nH]1 | 3.98µM | . | .
COc1ccccc1NC(=O)CN1C(=O)C2(SCC(=O)N2c2ccc(F)c(F)c2)c2ccccc21 (stereo not given) | 16µM | . | /
CCN(CC)S(=O)(=O)c1ccc(C(=O)OCC(=O)Nc2sc3c(c2C#N)CCCCC3)cc1 | ? | . | .
CCOc1ccccc1CNC(=O)C1CCN(c2nnc(-n3c(C)ccc3C)s2)CC1 | . | . | /
O=C1C=C[C@@H](O)[C@H]2[C@@H]3C(=O)N(Cc4ccc5c(c4)OCO5)C(=O)[C@@H]3CC[C@H]12 | / | / | .[12.9 µM]
CCc1ccc(NCc2cc3cc(OC)c(OC)cc3n(CC(=O)Nc3cc(C)ccc3C)c2=O)cc1 | . | . | /
O=C(Cn1c(=O)n(Cc2ccco2)c(=O)c2ccccc21)Nc1cccc(F)c1 | . | . | /
COc1ccc(C=C(c2ccc(OC)cc2)c2ccc(OC)cc2)cc1 | 13µM | . | .
O=S(=O)(Nc1nc2ccccc2nc1Nc1cccc(S(=O)(=O)N2CCCCC2)c1)c1ccccc1 | 16µM | . | .
Cc1nn(Cc2c(Cl)cccc2Cl)c(C)c1NC(=O)c1sc2ccccc2c1Cl | . | . | .
c1ccc(C2=NN[C@@H]3c4ccccc4-c4ccccc4N3C2)cc1 | . | . | /
C[C@]12CC[C@@H]3[C@H](CCC4=CC(=O)CC[C@]43C)[C@]1(O)CC[C@@]2(O)C(=O)CO | . | . | /
N/C(=N\OC(=O)Oc1ccccc1)c1cccc([N+](=O)[O-])c1 | . | . | .
CCOc1ccc(S(=O)(=O)c2c(C(=O)c3ccc(C)cc3)cnc3cc4c(cc23)OCCO4)cc1 | 6.3µM | . | .
CCSC1=C(C#N)C(c2cccs2)C(C(=O)OC)=C(C)N1 (stereo not given) | . | . | .
SMILES | Cruzain noTriton | Cruzain Triton | FBPA Giardia inh
CCN(CC)S(=O)(=O)c1ccc(C(=O)NCCSc2c[nH]c3ccccc23)cc1 | . | . | .
COc1cccc([C@@H]2Oc3ccc(OC)cc3C(=O)[C@H]2OC(=O)NCc2ccco2)c1 | . | . | .
S=C(Nc1ccc2nccnc2c1)N1CCOCC1 | / | / | 14.1µM
O=S(=O)(O)c1ccc(NN(c2c(O)ccc3ccccc23)S(=O)(=O)O)cc1 | . | . | /
COc1cc(OC)c(OC)cc1CN1CCN(C(=O)Cc2ccccc2)CC1 | / | / | .
CCCSC1=C(C#N)C(c2cccs2)C(C(=O)Nc2ccccc2)=C(C)N1 (stereo not given) | 25µM | . | .
Cc1ccc(C(=O)Nc2ccc(OCc3ccccc3)cc2)cc1[N+](=O)[O-] | 13µM | . | .
Cc1ccc(Cl)cc1NC(=O)C(Cc1ccccc1)NS(=O)(=O)c1cccc2nsnc12 (stereo not given) | 25µM | . | /
COc1ccc(N2CCN(CCCNC(=O)c3cnn(-c4ccc(F)cc4)c3-n3cccc3)CC2)cc1 | . | . | /
CCOC(=O)c1c(/N=C/c2c(O)n(-c3ccc(F)cc3)c(=S)[nH]c2=O)sc2c1CCCC2 | . | . | .
Cn1cc(S(=O)(=O)N2CCCCCC2)cc1C(=O)N1CCN(c2cccc(C(F)(F)F)c2)CC1 | ? | . | /
CCc1ccc(-c2cc(C)no2)cc1S(=O)(=O)N1CCN(c2ccccc2F)CC1 | / | / | .
N[C@@H](Cc1nn[nH]n1)C(=O)O | . | . | /
CC(C)S | . | . | /
COc1ccc(N(C)S(=O)(=O)c2cccc(C(=O)OCC(=O)Nc3sc4c(c3C#N)CCCCC4)c2)cc1 | 12.6µM | . | .
COCc1cc(O)c(O)c(O)c1-c1c(COC)cc(O)c(O)c1O | / | / | 4µM
O=C(Nc1c(Cl)cccc1Cl)c1cc(-c2cccc(O)c2)on1 | . | . | /
Cc1cc(/C=C/c2ccc3cc(N(C)C)ccc3[n+]2C)c(C)n1-c1ccccc1 | . | . | ?
N#Cc1cnn2cc(-c3ncc(C(F)(F)F)cc3Cl)cnc12 | . | . | .
COC(=O)CN(C#N)c1nc(N(C)C)nc(N(C)C)n1 | / | / | .
COc1ccc(C(=O)NNC(=S)NC(=O)c2cc(-c3ccccc3)nc3ccccc23)cc1 | ? | . | ?
O=C(Nc1cc(F)ccc1F)C1CCN(C(=O)c2cnn(-c3ccccc3)c2-n2cccc2)CC1 | ? | . | /
C[C@@H]1C(c2ccccc2)=NN(c2ccccc2)[C@H]1C(=O)N1CCOC1=O | . | . | .
COc1ccc(-c2nc3c(c4c2C[C@H](c2ccccc2)OC4)CN(S(=O)(=O)c2ccc(NC(C)=O)cc2)CC3)c(C)c1 | / | / | .[12.9 µM]
Brc1cc2c(cc1/C=N/Nc1nc3ccccc3s1)OCO2 | 20µM | . | .
SMILES | Cruzain noTriton | Cruzain Triton | FBPA Giardia inh
O=[N+]([O-])c1cc(S(=O)(=O)C(F)(F)F)ccc1Sc1nc2ccccc2s1 | 25µM | . | .
CC1=C(C(=O)O)N2C(=O)C(NC(=O)C(N)C3=CCC=CC3)C2SC1 (stereo not given) | . | . | 7.9µM
CC(=O)Nc1ccc(NC(=O)c2ccc(COc3ccccc3)cc2)cc1 | / | / | .
Cc1ccc(F)cc1-c1ccc(C(=O)N=C(N)N)o1 | / | / | .
COC(=O)c1sc2nc(SCc3cccc(Cl)c3)n(N)c(=O)c2c1C | ? | . | .
O=C(Cn1c(CO)nc2ccccc21)Nc1cc(C(F)(F)F)ccc1N1CCOCC1 | ? | . | .
Cc1ccc(S(=O)(=O)NC(=O)NCc2ccc(F)cc2)cc1 | / | / | .
CCOC(=O)C1=C(Cc2ccc(F)cc2)C(=O)c2ccccc2C1=O | . | . | 1.8µM

High-throughput results deposited in PubChem BioAssay by National Center for Advancing Translational Sciences (NCATS).
